SMN2 splice up = qHTS Assay for Enhancers of SMN2 Splice Variant Expression. HEK293 SMN2-luciferase splicing reporter, luminescence, 30-36 h. Potency, µM (series often up to 46.1 µM), usual class: activators. actives 2.8% (n = 210,000); further: nearly all actives have a fitted effect of over 55% in size
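HEK293 cells carry an SMN2 minigene-luciferase reporter in which exon 7 inclusion puts luciferase in frame. Cells were seeded at 2000 cells/well, attached for 10-12 hours, then exposed to compounds for 30-36 hours at 37C before ONE-Glo luminescence.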
FLuc counter = qHTS profiling assay for firefly luciferase inhibitor/activator using purifed enzyme and Km concentrations of substrates (counterscreen for miR-21 project); Luciferin 4-monooxygenase (Photinus pyralis), P08659; purified FLuc, Km substrates, luminescence inhibition; Potency, µM (titrated, usually from 57.5 µM), usual class: inhibitors; actives 6.9% (n = 360,000); further: nearly all actives have a fitted effect of over 55% in size
Target sequence (P08659 whole entry, looked up): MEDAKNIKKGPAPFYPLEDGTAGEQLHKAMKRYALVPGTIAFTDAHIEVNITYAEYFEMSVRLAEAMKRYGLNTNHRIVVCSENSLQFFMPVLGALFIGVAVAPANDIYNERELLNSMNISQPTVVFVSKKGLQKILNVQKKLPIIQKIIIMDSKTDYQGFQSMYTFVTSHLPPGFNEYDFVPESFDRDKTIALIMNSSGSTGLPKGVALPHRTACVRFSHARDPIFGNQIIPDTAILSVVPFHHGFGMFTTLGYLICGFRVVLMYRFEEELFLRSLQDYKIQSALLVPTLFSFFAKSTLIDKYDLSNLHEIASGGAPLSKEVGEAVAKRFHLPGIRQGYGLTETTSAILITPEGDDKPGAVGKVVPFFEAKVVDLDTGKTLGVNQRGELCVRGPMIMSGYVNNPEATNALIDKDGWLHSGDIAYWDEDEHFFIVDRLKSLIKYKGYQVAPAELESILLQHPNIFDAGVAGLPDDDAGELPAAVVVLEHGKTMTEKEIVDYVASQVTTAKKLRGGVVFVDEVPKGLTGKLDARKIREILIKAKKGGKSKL
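Purified P. pyralis luciferase, 10 nM final, with Km-level 10 uM D-luciferin and 10 uM ATP in 50 mM Tris acetate pH 7.5, 10 mM Mg acetate, 0.01% Tween-20, 0.05% BSA; 6-point qHTS titration about 60 µM downward; luminescence read.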
ELG1 genotoxic = qHTS screen for small molecules that induce genotoxicity in human embryonic kidney (HEK293T) cells expressing luciferase-tagged ELG1; HEK293T ELG1-luciferase reporter, luminescence, 16 h; Potency, µM (highest dose often 46 µM), most hits filed as activators; actives 1.3% (n = 330,000); AID 504466, 2011; further: nearly all actives have a fitted effect of over 60% in size
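Screening used a luciferase reporter fused to human ELG1 in HEK293T cells. Luminescence was read on a CCD plate imager after 16 hr exposure and 30 min ONE-Glo incubation.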
NPC1 prom act = qHTS Assay for NPC1 Promoter Activators; actives 2.4% (n = 320,000); Potency, µM (highest dose often 9.22 µM), most hits filed as activators; Huh7 NPC1 promoter luciferase reporter, 24 h; AID 485313, 2010; further: nearly all actives have a fitted effect of over 60% in size
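Huh7 cells stably carrying NPC1 promoter–luciferase, plated in Opti-MEM with 10% FBS for 2 h, were exposed to compound in DMSO for 24 h at 37 °C; luciferase reagent was added for 10 min and luminescence read.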
Rab9 promoter act = qHTS Assay for Rab9 Promoter Activators; Huh7 Rab9 promoter-luciferase reporter, luminescence, 24 h; Potency, µM (doses to about 9.22 µM), usual class: activators; actives 2.8% (n = 320,000); AID 485297, 2010; further: nearly all actives have a fitted effect of over 60% in size
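Cell-based reporter: Huh7 stable for Rab9 promoter-driven luciferase, plated in reduced-serum medium with 10% FBS at 1500 cells/well, compound-treated 24 h at 37 °C, luminescence read after 10 min reagent.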
KinaseGlo FLuc = Counterscreen for Luciferase (Kinase-Glo TM) Inhibition; Kinase-Glo luciferase, ATP luminescence, 8 min; Potency, µM (top dose mostly 38.3 µM), actives largely listed as inhibitors; actives 0.28% (n = 200,000); AID 1379, 2008; further: nearly all actives have a fitted effect of over 60% in size
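Compounds were added to a substrate mix at pH 7.2 (50 mM imidazole, 10 uM ATP, within the enzyme's linear range), followed by Kinase-Glo detection reagent; luminescence was measured after 8 minutes at ambient temperature.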
Large screens that a line does not name were inactive. Most compounds without a hit are left out; they make up all but 7.4% or so of the library. The call rests on the fitted dose curve; in most records, active means well fitted curve in the direction sought with a large enough effect; inconclusive means small, poorly fitted or top-dose-only effect, or another doubt; inactive means no such curve, though single readings can be large; an effect the other way counts as inactive or inconclusive.

O=c1[nH]c2ccccc2nc1/C=C(\O)c1cccs1	FLuc counter inconclusive, ELG1 genotoxic inconclusive, NPC1 prom act 4µM, Rab9 promoter act 3.2µM (no result: SMN2 splice up)
CCOc1ccc2nc(SCC3CC3(Cl)Cl)[nH]c2c1 (centres undefined)	FLuc counter 7.57µM, ELG1 genotoxic inconclusive, NPC1 prom act 2.51µM, Rab9 promoter act 3.16µM (no result: SMN2 splice up, KinaseGlo FLuc)
O=C1OCCC1Sc1nc2ccccc2[nH]1 (centres undefined)	none
CCN(Cc1ccccc1)S(=O)(=O)c1ccc2c(c1)CC(C)N2C(=O)C1CCC1 (centres undefined)	none (no result: SMN2 splice up, ELG1 genotoxic, NPC1 prom act, Rab9 promoter act, KinaseGlo FLuc)
C=CCNC(=O)N1CCc2nc(CCCC)c3c(c2C1)CO[C@@H](C)C3	none (no result: FLuc counter, ELG1 genotoxic, NPC1 prom act, Rab9 promoter act)
O=C(Nc1cccnc1)c1ccccc1O	FLuc counter 15µM
Cc1cnc(C(=O)Nc2nnc(C)s2)cn1	none
N#Cc1cc2c(nc1SCC(=O)Nc1sc3c(c1C#N)CCC3)CCC2	NPC1 prom act inconclusive, Rab9 promoter act inconclusive
